Of roughly 7,900 targets only a part is listed; those with a hit were picked by preference. About 0.6% of all pairs of compound and target were hits. Values without a mark were called inactive.
What was measured:
Experiment in all cases: log2 fold change, soluble protein after heating vs DMSO (PISA); higher = thermal stabilisation; K562 cells, 10 uM, 30 min; active = over 0.2 and 3.5 SD of the protein, either way, in both replicates (recomputed)
erlotinib = compound: C#Cc1cccc(Nc2ncnc3cc(OCCOC)c(OCCOC)cc23)c1 [erlotinib]
Method in brief: (§1)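 K562 cells at 2×10^6 cells/mL were exposed to 10 μM compound for 30 min, then aliquots were heated for 3 min across 48°C-58°C, pooled, and extracted in PBS containing 0.5% NP-40 at 4°C. The supernatant after 21,000xg for 90 min was taken as soluble protein and measured by TMTpro 16plex LC-MS/MS with channel sums equalised. Thermal stability is reported relative to control samples, with values from duplicates. Fold changes are given on a log2 scale.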

[1] = compound: C/C(=N\NC(=O)C1=CC(=CC=C1)S(=O)(=O)N2CCOCC2)/C3=C(C=CC(=C3)Cl)O
Method in brief: as §1

[2] = compound: C1=CC(=C(C=C1Cl)C2=NC3=NC=CN=C3C(=N2)NC4=CC=NC=C4)F
Method in brief: as §1

[3] = compound: C1=CC(=CC=C1C2=NC3=C(N2)C=C(C=C3)C(=O)N)OC4=CC=C(C=C4)Cl
Method in brief: as §1

[4] = compound: C1=CC2=C(C=CC(=C2)/C=C\3/C(=O)NC(=NCC4=CC=CS4)S3)N=C1
Method in brief: as §1

[5] = compound: C1=CC2=NC=CN=C2C=C1/C=C/3\C(=O)NC(=O)S3
Method in brief: as §1

[6] = compound: C1=CC=C(C=C1)C2=NC(=C(N2)C3=CC=NC=C3)C4=CC(=C(C=C4)Cl)O
Method in brief: as §1

[7] = compound: C1=CC=C2C(=C1)C3=NNC4=CC=CC(=C43)C2=O
Method in brief: as §1

[8] = compound: C1CCN(C1)C(=O)NC2=CC=CC(=C2)NC3=NC=C(C(=N3)NCCC4=CN=CN4)Br
Method in brief: as §1

[9] = compound: C1CN(CCC1(CC2=CC=C(C=C2)Cl)N)C3=NC=NC4=C3C=CN4
Method in brief: as §1

Chain of UniProt Q9BUP3 (Q9BUP3 whole entry, looked up): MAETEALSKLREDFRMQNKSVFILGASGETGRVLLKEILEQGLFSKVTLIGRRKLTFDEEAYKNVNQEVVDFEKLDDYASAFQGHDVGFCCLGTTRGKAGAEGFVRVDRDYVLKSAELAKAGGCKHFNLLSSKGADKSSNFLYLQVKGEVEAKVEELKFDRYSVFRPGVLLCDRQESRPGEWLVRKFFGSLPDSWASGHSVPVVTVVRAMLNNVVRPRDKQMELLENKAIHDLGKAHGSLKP
Chain of UniProt Q9BYC5 (Q9BYC5 whole entry, looked up): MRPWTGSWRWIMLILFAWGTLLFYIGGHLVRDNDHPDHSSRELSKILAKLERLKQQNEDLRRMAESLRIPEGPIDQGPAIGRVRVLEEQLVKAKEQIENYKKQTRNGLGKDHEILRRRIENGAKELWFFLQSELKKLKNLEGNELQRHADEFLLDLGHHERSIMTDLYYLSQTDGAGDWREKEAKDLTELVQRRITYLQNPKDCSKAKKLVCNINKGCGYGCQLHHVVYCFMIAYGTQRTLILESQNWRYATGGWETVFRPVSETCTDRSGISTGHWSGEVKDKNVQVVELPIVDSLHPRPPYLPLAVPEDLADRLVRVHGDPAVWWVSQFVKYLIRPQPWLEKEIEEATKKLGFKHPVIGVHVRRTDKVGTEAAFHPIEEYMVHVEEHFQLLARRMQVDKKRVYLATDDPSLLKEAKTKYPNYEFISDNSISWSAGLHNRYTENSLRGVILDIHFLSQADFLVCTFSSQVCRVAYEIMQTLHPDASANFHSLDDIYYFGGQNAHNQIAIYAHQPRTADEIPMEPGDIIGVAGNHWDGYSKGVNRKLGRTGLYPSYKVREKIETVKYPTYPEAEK
Chain of UniProt P51570 (P51570 whole entry, looked up): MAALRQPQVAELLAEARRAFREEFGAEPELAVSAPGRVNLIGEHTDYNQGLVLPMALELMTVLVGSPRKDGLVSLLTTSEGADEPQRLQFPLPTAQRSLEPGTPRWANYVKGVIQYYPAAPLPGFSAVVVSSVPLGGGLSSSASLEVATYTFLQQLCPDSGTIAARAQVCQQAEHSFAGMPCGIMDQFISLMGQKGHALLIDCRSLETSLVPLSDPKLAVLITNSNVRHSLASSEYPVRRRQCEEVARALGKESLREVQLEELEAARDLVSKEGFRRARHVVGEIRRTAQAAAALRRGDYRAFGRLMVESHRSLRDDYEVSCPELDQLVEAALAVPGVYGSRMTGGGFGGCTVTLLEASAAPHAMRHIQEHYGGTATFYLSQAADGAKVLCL
Chain of UniProt Q9UJ14 (Q9UJ14 whole entry, looked up): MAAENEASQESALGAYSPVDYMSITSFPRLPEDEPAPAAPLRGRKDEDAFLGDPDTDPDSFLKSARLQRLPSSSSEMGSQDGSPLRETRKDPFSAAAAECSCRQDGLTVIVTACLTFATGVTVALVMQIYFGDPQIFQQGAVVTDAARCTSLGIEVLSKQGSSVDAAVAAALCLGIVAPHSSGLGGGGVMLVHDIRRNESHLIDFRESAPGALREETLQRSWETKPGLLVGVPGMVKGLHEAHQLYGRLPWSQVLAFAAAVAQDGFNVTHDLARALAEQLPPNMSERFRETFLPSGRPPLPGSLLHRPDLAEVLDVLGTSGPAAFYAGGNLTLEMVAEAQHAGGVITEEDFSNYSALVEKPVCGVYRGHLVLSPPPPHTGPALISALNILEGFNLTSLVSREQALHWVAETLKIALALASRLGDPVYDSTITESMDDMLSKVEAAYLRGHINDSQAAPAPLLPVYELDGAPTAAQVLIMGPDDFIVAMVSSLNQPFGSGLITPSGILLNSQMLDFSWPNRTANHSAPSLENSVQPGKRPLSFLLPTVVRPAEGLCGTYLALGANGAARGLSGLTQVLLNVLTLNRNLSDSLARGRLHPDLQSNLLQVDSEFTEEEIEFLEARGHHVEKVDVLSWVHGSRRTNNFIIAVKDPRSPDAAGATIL
Chain of UniProt P05362 (P05362 whole entry, looked up): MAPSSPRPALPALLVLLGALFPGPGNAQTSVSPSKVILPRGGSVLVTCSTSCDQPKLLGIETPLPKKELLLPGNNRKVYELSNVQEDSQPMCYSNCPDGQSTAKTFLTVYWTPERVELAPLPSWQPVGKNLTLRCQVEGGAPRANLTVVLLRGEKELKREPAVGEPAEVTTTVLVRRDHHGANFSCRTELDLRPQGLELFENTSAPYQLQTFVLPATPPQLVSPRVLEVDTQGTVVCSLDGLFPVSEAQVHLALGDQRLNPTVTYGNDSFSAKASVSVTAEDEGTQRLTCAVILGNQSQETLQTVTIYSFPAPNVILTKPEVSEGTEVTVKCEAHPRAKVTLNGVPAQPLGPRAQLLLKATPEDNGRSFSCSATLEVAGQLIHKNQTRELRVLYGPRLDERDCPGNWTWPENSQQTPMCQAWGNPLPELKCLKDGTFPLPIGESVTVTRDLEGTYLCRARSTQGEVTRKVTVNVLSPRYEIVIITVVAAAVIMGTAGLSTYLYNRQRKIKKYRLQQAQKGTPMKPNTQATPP
Chain of UniProt O00165 (O00165 whole entry, looked up): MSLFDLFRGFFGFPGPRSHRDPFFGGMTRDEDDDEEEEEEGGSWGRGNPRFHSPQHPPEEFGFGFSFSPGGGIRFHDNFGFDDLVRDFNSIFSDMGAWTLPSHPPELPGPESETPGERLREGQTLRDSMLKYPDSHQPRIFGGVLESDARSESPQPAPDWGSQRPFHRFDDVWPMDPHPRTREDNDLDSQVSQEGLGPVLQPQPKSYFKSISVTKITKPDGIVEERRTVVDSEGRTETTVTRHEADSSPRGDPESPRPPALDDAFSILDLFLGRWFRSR
Chain of UniProt Q8IVV7 (Q8IVV7 whole entry, looked up): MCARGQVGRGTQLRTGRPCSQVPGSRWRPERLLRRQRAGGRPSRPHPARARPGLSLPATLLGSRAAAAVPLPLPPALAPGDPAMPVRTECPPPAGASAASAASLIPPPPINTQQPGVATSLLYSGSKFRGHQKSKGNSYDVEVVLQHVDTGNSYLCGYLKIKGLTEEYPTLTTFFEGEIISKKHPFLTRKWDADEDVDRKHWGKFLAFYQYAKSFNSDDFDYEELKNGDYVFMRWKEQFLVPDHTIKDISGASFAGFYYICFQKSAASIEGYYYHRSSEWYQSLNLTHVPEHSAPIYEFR
Chain of UniProt P13807 (P13807 whole entry, looked up): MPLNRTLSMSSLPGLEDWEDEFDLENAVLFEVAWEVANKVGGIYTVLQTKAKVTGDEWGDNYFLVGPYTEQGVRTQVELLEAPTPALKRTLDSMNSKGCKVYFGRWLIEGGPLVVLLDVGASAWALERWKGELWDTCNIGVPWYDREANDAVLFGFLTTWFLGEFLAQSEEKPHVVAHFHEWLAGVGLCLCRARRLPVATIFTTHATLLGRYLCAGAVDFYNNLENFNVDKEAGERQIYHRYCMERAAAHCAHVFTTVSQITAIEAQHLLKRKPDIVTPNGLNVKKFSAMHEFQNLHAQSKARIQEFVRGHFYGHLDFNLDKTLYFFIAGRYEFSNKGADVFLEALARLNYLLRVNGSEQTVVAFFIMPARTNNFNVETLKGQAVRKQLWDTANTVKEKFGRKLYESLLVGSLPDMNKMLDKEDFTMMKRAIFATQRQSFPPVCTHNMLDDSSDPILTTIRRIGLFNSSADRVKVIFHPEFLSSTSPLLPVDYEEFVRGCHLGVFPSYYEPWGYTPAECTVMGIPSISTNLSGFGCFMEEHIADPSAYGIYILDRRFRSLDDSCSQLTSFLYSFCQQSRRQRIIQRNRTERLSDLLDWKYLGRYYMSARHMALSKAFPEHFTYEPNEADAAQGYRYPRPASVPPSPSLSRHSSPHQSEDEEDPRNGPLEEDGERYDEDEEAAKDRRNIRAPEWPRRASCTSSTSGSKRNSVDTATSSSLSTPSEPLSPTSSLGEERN
Chain of UniProt O15117 (O15117 whole entry, looked up): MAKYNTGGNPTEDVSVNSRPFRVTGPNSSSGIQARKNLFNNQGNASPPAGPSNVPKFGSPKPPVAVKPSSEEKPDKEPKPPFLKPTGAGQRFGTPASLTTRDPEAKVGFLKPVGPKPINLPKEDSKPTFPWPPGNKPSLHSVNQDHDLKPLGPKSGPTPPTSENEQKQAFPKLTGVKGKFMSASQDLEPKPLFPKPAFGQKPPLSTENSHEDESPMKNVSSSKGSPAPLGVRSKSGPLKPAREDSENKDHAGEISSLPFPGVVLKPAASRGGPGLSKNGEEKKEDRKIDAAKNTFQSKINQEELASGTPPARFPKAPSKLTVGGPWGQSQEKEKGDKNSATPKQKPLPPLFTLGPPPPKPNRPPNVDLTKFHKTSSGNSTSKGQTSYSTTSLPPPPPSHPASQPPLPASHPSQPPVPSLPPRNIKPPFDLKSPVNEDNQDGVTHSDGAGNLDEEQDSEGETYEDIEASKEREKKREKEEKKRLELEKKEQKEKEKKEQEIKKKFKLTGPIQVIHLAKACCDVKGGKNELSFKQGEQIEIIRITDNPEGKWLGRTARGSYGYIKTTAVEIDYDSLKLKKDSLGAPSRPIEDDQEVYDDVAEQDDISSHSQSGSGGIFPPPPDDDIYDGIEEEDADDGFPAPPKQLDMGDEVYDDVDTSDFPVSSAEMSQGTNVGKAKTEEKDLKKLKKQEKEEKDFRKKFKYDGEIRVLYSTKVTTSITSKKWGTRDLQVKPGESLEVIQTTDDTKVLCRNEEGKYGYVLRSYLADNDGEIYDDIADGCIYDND
Chain of UniProt P39748 (P39748 whole entry, looked up): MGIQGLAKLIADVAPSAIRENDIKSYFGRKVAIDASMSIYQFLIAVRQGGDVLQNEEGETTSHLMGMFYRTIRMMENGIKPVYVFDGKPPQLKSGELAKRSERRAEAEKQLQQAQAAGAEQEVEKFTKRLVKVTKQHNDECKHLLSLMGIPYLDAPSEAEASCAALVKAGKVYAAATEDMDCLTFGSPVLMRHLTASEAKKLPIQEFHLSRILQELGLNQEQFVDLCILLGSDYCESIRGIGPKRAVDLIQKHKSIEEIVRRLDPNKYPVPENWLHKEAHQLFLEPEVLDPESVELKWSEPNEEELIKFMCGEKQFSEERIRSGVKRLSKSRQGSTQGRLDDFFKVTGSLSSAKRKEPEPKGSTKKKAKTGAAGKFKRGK

| Target | log2 fold change (erlotinib) | log2 fold change [1] | log2 fold change [2] | log2 fold change [3] | log2 fold change [4] | log2 fold change [5] | log2 fold change [6] | log2 fold change [7] | log2 fold change [8] | log2 fold change [9] |
| --- | --- | --- | --- | --- | --- | --- | --- | --- | --- | --- |
| FKBP4 (UniProt Q02790) | -0.04 | 0.07 | 0.055 | -0.042 | 0.017 | 0.007 | 0.036 | 0.047 | 0.016 | -0.033 |
| GAGE12F (UniProt P0CL80) | -0.056 | -0.061 | 0.017 | -0.035 | 0.08 | 0.025 | -0.007 | 0.011 | -0.088 | 0.052 |
| HAX1 (UniProt O00165) | 0.07 | -0.006 | -0.024 | -0.014 | 0.087 | 0.008 | 0.06 | 0.156 | 0.027 | -0.078 |
| FNTB (UniProt P49356) | 0.488 (active) | 0.028 | 0.203 | 0.028 | 0.208 | -0.024 | 0.091 | 0.107 | 0.326 | 0.065 |
| GLUD2 (UniProt P49448) | 0.009 | -0.028 | 0.028 | 0.036 | 0.003 | -0.011 | 0.03 | 0.027 | -0.005 | -0.009 |
| IFT80 isoform 3 (UniProt Q9P2H3) | 0.04 | 0.071 | -0.04 | 0.013 | 0.042 | -0.011 | -0.066 | -0.229 | -0.013 | 0.042 |
| GALK1 isoform 2 (UniProt P51570) | 0.002 | 0.082 | 0.158 | -0.023 | -0.08 | 0.016 | 0.07 | 0.055 | -0.094 | 0.076 |
| FAM91A1 (UniProt Q658Y4) | 0.005 | 0.019 | 0.168 | 0.082 | 0.019 | -0.017 | -0.033 | 0.069 | -0.057 | -0.152 |
| IDH3A (UniProt P50213) | 0.021 | 0.034 | 0.1 | 0.023 | 0.021 | 0.017 | -0.03 | 0.024 | -0.009 | 0.028 |
| GIGYF2 (UniProt Q6Y7W6) | 0.062 | 0.081 | -0.022 | -0.03 | 0.05 | 0.014 | 0.009 | 0.025 | -0.039 | -0.025 |
| GHDC (UniProt Q8N2G8) | 0.062 | 0.046 | -0.002 | 0.013 | 0.011 | 0.003 | -0.021 | -0.008 | -0.009 | 0.06 |
| FUT8 (UniProt Q9BYC5) | -0.036 | 0.019 | -0.07 | -0.12 | -0.145 | -0.055 | -0.004 | -0.038 | 0.045 | -0.038 |
| HBZ (UniProt P02008) | -0.013 | 0.077 | 0.252 | 0.042 | 0.143 | 0.006 | 0.118 | 0.017 | -0.034 | 0.043 |
| HIP1R (UniProt O75146) | 0.017 | 0.034 | 0.024 | 0.005 | 0.054 | 0.013 | 0.018 | 0.033 | -0.004 | -0.005 |
| GUSB (UniProt P08236) | 0.09 | -0.099 | -0.063 | 0.165 | -0.095 | 0.032 | 0.009 | 0.052 | 0.033 | -0.002 |
| FBXO6 (UniProt Q9NRD1) | -0.069 | 0.046 | 0.075 | 0.007 | 0.048 | 0.007 | 0.021 | 0.002 | -0.031 | 0 |
| ICAM1 (UniProt P05362) | 0.008 | 0.008 | 0.015 | 0.018 | -0.005 | -0.033 | -0.01 | -0.004 | -0.047 | 0.073 |

| Target | log2 fold change (erlotinib) | log2 fold change [1] | log2 fold change [2] | log2 fold change [3] | log2 fold change [4] | log2 fold change [5] | log2 fold change [6] | log2 fold change [7] | log2 fold change [8] | log2 fold change [9] |
| --- | --- | --- | --- | --- | --- | --- | --- | --- | --- | --- |
| HTATIP2 isoform 3 (UniProt Q9BUP3) | 0.016 | 0.112 | 0.016 | -0.02 | -0.143 | 0.005 | 0.012 | 0.033 | -0.039 | 0.005 |
| GGA2 (UniProt Q9UJY4) | 0.036 | -0.041 | -0.151 | 0.003 | 0.063 | 0.033 | -0.053 | -0.013 | 0.025 | -0.016 |
| GYS1 (UniProt P13807) | -0.022 | -0.104 | -0.345 | -0.066 | -0.071 | -0.003 | -0.14 | 0.176 | -0.021 | -0.069 |
| FYB1 isoform 3 (UniProt O15117) | 0.019 | 0.032 | -0.02 | -0.01 | 0.057 | 0.006 | 0.014 | -0.08 | -0.041 | 0 |
| GBE1 (UniProt Q04446) | 0.008 | 0.135 | 0.037 | -0.057 | 0.158 | -0.019 | -0.058 | -0.03 | -0.061 | -0.108 |
| FEN1 (UniProt P39748) | 0.126 | 0.098 | 0.091 | 0.026 | 0.172 | 0.003 | 0.118 | 0.026 | 0.007 | -0.068 |
| GOLGB1 isoform 2 (UniProt Q14789) | -0.152 | -0.045 | -0.312 (active) | -0.055 | 0.099 | 0.071 | -0.049 | -0.059 | -0.059 | -0.08 |
| GID4 (UniProt Q8IVV7) | -0.033 | 0.017 | 0.005 | 0.028 | -0.046 | 0.003 | -0.072 | -0.018 | 0.042 | -0.005 |
| GTPBP6 (UniProt O43824) | -0.091 | -0.017 | -0.137 | 0.01 | 0.041 | 0.066 | -0.036 | -0.05 | 0.06 | 0.027 |
| GTF2B (UniProt Q00403) | 0.069 | 0.136 | 0.048 | -0.035 | 0.149 | 0.027 | -0.033 | 0.01 | -0.065 | -0.046 |
| GGT7 (UniProt Q9UJ14) | 0.012 | -0.006 | 0.084 | -0.027 | -0.001 | -0.004 | -0.018 | -0.01 | -0.035 | 0.062 |
| HLTF (UniProt Q14527) | -0.005 | 0.018 | 0.068 | 0.039 | 0.034 | -0.067 | -0.009 | 0.044 | -0.016 | -0.011 |
| HOMER1 (UniProt Q86YM7) | -0.103 | -0.015 | -0.05 | 0.016 | 0.021 | 0.074 | -0.057 | -0.015 | 0.062 | -0.011 |
| GLIPR2 (UniProt Q9H4G4) | 0.039 | 0.054 | -0.035 | 0.15 | 0.023 | -0.019 | -0.062 | -0.028 | 0.045 | -0.058 |
| FDFT1 (UniProt P37268) | 0.126 | -0.026 | -0.01 | 0.037 | 0.209 | 0 | 0.011 | 0.144 | -0.039 | 0.059 |
| GLYR1 (UniProt Q49A26) | -0.053 | -0.211 | -0.289 | 0.05 | -0.352 | 0.1 | -0.021 | -0.034 | 0.119 | -0.03 |

From the supplement of paper PMC10849652
